From PubChem BioAssay AID1159580 (chemical genetic matrix, 2015)
Screen size: about 5,500 compounds; about 2,000 (36%) were called active. Not shown: some 18% with an inconclusive outcome. Rule as the data show it: active = normalized growth mostly below about 0.91 (no sharp cut-off); inconclusive = no clear call, values can overlap the other calls; inactive = mostly above about 0.92. The list shows a part of the results.

Experiment: chemical genetic growth profiling, strain panel (AID 1159580);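 also: tested at 20 µM; growth read once vehicle control cultures reached saturation at 30 °C; 1 = growth at the plate median or of vehicle wells; lower values mean less growth of the strain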
Settings: growth OD

Measured: normalized growth

COc1cc2c(cc1OC)C1Cc3ccc(OC)c(OC)c3CN1CC2 (configuration not stated)
inactive: S. cerevisiae deletion strains, locus YJR066W, strain TOR1, active compounds read low 0.912 | S. cerevisiae deletion strains, locus YKL009W, strain mrt4, active compounds read low 0.988 | S. cerevisiae deletion strains, locus YKL068W, active compounds read low 0.999 | S. cerevisiae deletion strains, locus YKL085W, strain MDH1 (second series), active compounds read low 0.988 | S. cerevisiae deletion strains, locus YKL085W, strain MDH1, active compounds read low 0.988 | S. cerevisiae deletion strains, locus YKL160W, strain elf1, active compounds read low 1.01 | S. cerevisiae deletion strains, locus YKR001C, strain vps1, active compounds read low 1.01 | S. cerevisiae deletion strains, locus YKR026C, strain gcn3, active compounds read low 0.979 | S. cerevisiae deletion strains, locus YKR091W, strain srl3, active compounds read low 0.98 | S. cerevisiae deletion strains, locus YLL001W, strain dnm1, active compounds read low 0.99 | S. cerevisiae deletion strains, locus YLL026W, active compounds read low 0.989 | S. cerevisiae deletion strains, locus YLL041C, strain sdh2, active compounds read low 0.975 | S. cerevisiae deletion strains, locus YLR027C, strain aat2, active compounds read low 0.969 | S. cerevisiae deletion strains, locus YLR039C, strain RIC1, active compounds read low 0.979 | S. cerevisiae deletion strains, locus YLR058C, strain SHM2, active compounds read low 1.01 | S. cerevisiae deletion strains, locus YLR102C, strain apc9, active compounds read low 0.982 | S. cerevisiae deletion strains, locus YLR113W, strain HOG1, active compounds read low 0.978 | S. cerevisiae deletion strains, locus YLR221C, strain rsa3, active compounds read low 0.985 | S. cerevisiae deletion strains, locus YLR258W, strain gsy2, active compounds read low 0.977 | S. cerevisiae deletion strains, locus YLR262C, strain YPT6 (second series), active compounds read low 0.957 | S. cerevisiae deletion strains, locus YLR262C, strain YPT6, active compounds read low 0.918 | S. cerevisiae deletion strains, locus YLR268W, strain sec22, active compounds read low 0.962 | S. cerevisiae deletion strains, locus YLR320W, strain mms22, active compounds read low 0.982 | S. cerevisiae deletion strains, locus YLR330W, strain CHS5, active compounds read low 1.01 | S. cerevisiae deletion strains, locus YLR342W, strain FKS1 (second series), active compounds read low 0.957 | S. cerevisiae deletion strains, locus YLR342W, strain FKS1, active compounds read low 0.968 | S. cerevisiae deletion strains, locus YLR357W, strain rsc2, active compounds read low 0.994 | S. cerevisiae deletion strains, locus YLR370C, strain arc18, active compounds read low 0.971 | S. cerevisiae deletion strains, locus YLR371W, strain rom2, active compounds read low 1.01 | S. cerevisiae deletion strains, locus YLR384C, strain iki3, active compounds read low 0.988 | S. cerevisiae deletion strains, locus YLR418C, strain cdc73, active compounds read low 1.02 | S. cerevisiae deletion strains, locus YML016C, strain PPZ1, active compounds read low 0.988 | S. cerevisiae deletion strains, locus YML032C, strain rad52, active compounds read low 1.03 | S. cerevisiae deletion strains, locus YML120C, strain ndi1, active compounds read low 0.984 | S. cerevisiae deletion strains, locus YML124C, strain tub3, active compounds read low 0.987 | S. cerevisiae deletion strains, locus YMR058W, strain fet3, active compounds read low 0.984 | S. cerevisiae deletion strains, locus YMR078C, strain ctf18, active compounds read low 0.968 | S. cerevisiae deletion strains, locus YMR125W, strain sto1, active compounds read low 0.953 | S. cerevisiae deletion strains, locus YMR129W, active compounds read low 0.978 | S. cerevisiae deletion strains, locus YMR205C, strain PFK2, active compounds read low 0.987 | S. cerevisiae deletion strains, locus YMR223W, strain ubp8, active compounds read low 1.01 | S. cerevisiae deletion strains, locus YMR231W, strain pep5, active compounds read low 0.966 | S. cerevisiae deletion strains, locus YMR263W, strain SAP30, active compounds read low 1 | S. cerevisiae deletion strains, locus YMR307W, strain GAS1, active compounds read low 1 | S. cerevisiae deletion strains, locus YNL067W, strain RPL9B, active compounds read low 1.02 | S. cerevisiae deletion strains, locus YNL071W, strain lat1, active compounds read low 0.974 | S. cerevisiae deletion strains, locus YNL128W, strain TEP1, active compounds read low 0.983 | S. cerevisiae deletion strains, locus YNL153C, strain GIM3, active compounds read low 1.03 | S. cerevisiae deletion strains, locus YNL183C, strain NPR1, active compounds read low 0.93 | S. cerevisiae deletion strains, locus YNL209W, strain ssb2, active compounds read low 1.01 | S. cerevisiae deletion strains, locus YNL233W, strain BNI4, active compounds read low 1.02 | S. cerevisiae deletion strains, locus YNL248C, strain rpa49, active compounds read low 0.961 | S. cerevisiae deletion strains, locus YNL250W, strain rad50, active compounds read low 0.968 | S. cerevisiae deletion strains, locus YNL271C, strain bni1, active compounds read low 0.976 | S. cerevisiae deletion strains, locus YNL298W, strain CLA4, active compounds read low 0.991 | S. cerevisiae deletion strains, locus YNL307C, strain MCK1, active compounds read low 1 | S. cerevisiae deletion strains, locus YNL322C, strain KRE1 (second series), active compounds read low 0.948 | S. cerevisiae deletion strains, locus YNR049C, strain mso1, active compounds read low 0.967 | S. cerevisiae deletion strains, locus YNR052C, strain pop2, active compounds read low 0.993 | S. cerevisiae deletion strains, locus YOL012C, strain htz1 0.904 | S. cerevisiae deletion strains, locus YOL147C, strain pex11, active compounds read low 0.99 | S. cerevisiae deletion strains, locus YOR001W, strain rrp6, active compounds read low 0.957 | S. cerevisiae deletion strains, locus YOR061W, strain CKA2, active compounds read low 0.996 | S. cerevisiae deletion strains, locus YOR069W, strain VPS5, active compounds read low 0.984 | S. cerevisiae deletion strains, locus YOR070C, strain gyp1, active compounds read low 0.984 | S. cerevisiae deletion strains, locus YOR080W, strain dia2, active compounds read low 0.971 | S. cerevisiae deletion strains, locus YOR083W, strain WHI5, active compounds read low 1.01 | S. cerevisiae deletion strains, locus YOR106W, strain vam3, active compounds read low 0.987 | S. cerevisiae deletion strains, locus YOR136W, strain idh2, active compounds read low 0.975 | S. cerevisiae deletion strains, locus YOR144C, strain elg1, active compounds read low 0.989 | S. cerevisiae deletion strains, locus YOR184W, strain ser1, active compounds read low 0.917 | S. cerevisiae deletion strains, locus YOR231W, strain MKK1, active compounds read low 0.99 | S. cerevisiae deletion strains, locus YOR265W, strain rbl2, active compounds read low 0.961 | S. cerevisiae deletion strains, locus YOR270C, strain vph1, active compounds read low 0.94 | S. cerevisiae deletion strains, locus YOR290C, strain snf2, active compounds read low 0.994 | S. cerevisiae deletion strains, locus YOR316C, strain cot1, active compounds read low 0.99 | S. cerevisiae deletion strains, locus YPL051W, strain arl3, active compounds read low 0.997 | S. cerevisiae deletion strains, locus YPL078C, strain atp4, active compounds read low 0.981 | S. cerevisiae deletion strains, locus YPL106C, strain sse1, active compounds read low 1.02 | S. cerevisiae deletion strains, locus YPL240C, strain hsp82, active compounds read low 0.968 | S. cerevisiae deletion strains, locus YPL256C, strain CLN2, active compounds read low 1 | S. cerevisiae deletion strains, locus YPR119W, strain clb2, active compounds read low 0.994 | S. cerevisiae deletion strains, locus YPR141C, strain kar3, active compounds read low 0.982 | S. cerevisiae deletion strains, locus YPR163C, strain tif3, active compounds read low 0.989 | S. cerevisiae deletion strains, locus YPR167C, strain met16, active compounds read low 0.99 | S. cerevisiae deletion strains, strain wtn01, active compounds read low 0.968 | S. cerevisiae strains, strain wild type, active compounds read low 1.01
